Data as given in the supplement of paper PMC9950053.
Counter-ions that a name gives are not always drawn.

The compounds below were run on Danio rerio larvae (5 dpf) (assay: habituation (activity change first vs second 5 min of 1-s interval sound, period 17) minus DMSO control (percentage points); higher = larger habituation measure than DMSO larvae). Conditions: 10 µM; exposure time: 3 h pre-incubation + 3 h imaging.
Summary of the method: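 At 28.5 °C, 5 dpf wild-type zebrafish larvae were treated with compounds (10 µM final) for 3 h ahead of and 3 h during imaging at one frame every 6 s. Tracks came from Z-LaP Tracker, discarding detections under 0.5 probability and any larva moving under 1% of the time. Each behavioural value is the difference, in percentage points, between the treated group mean and the control mean, with 48 larvae per group and 844 in the control.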

Going from CC1=Nc2ccc(Cl)cc2S(=O)(=O)N1 [Diazoxide] to Clc1ccc(COC(Cn2ccnc2)c2ccc(Cl)cc2Cl)c(Cl)c1 (stereo not drawn) [Miconazole nitrate], the habituation falls from 8.87 to -11.4.

First: CC1(C)O[C@@H]2[C@@H](CO[C@@]3(COS(N)(=O)=O)OC(C)(C)O[C@@H]23)O1 [Topiramate]
Second: CC(C)c1nc(N(C)S(C)(=O)=O)nc(-c2ccc(F)cc2)c1/C=C/[C@@H](O)C[C@@H](O)CC(=O)O [Rosuvastatin calcium]
The habituation of the first is lower: -1.06 for the first, 1.27 for the second.

Compound Nc1nc2[nH]cc(CCc3ccc(C(=O)N[C@@H](CCC(=O)O)C(=O)O)cc3)c2c(=O)[nH]1 [Pemetrexed] has a habituation of -1.84.

These compounds were tested on Danio rerio larvae (5 dpf) (assay: combined optomotor response (time in upper well half, down vs up moving lines, periods 7-14) minus DMSO control (percentage points); higher = stronger optomotor response than DMSO larvae). Conditions: 10 µM; exposure time: 3 h pre-incubation + 3 h imaging.

Going from CC(C)c1ccc2oc3nc(N)c(C(=O)O)cc3c(=O)c2c1 [Amlexanox] to COC(=O)C1=C(C)NC(C)=C(C(=O)OC(C)C)C1c1cccc2nonc12 (stereo not drawn) [Isradipine], the combined optomotor response falls from 4.64 to -14.7.

Going from CCOc1nc2cccc(C(=O)O)c2n1Cc1ccc(-c2ccccc2-c2nnn[nH]2)cc1 [Candesartan] to CNC(=O)c1ccccc1Sc1ccc2c(/C=C/c3ccccn3)n[nH]c2c1 [Axitinib], the combined optomotor response falls from 7.2 to 3.98.

Going from CN1CCC[C@@H]1CCO[C@](C)(c1ccccc1)c1ccc(Cl)cc1 [Clemastine fumarate] to Cc1ccccc1C(=O)Nc1ccc(C(=O)N2CCCC(O)c3cc(Cl)ccc32)c(C)c1 (stereo not drawn) [Tolvaptan], the combined optomotor response falls from 7.99 to 4.13.

Compared with CC1=Nc2ccc(Cl)cc2S(=O)(=O)N1 [Diazoxide], CCOC(=O)c1ncn2c1CN(C)C(=O)c1cc(F)ccc1-2 [Flumazenil] is higher in combined optomotor response: 2.18 for the first, 3.13 for the second.

Going from CN1CC[C@@H](NC(=O)Nc2ccc(C#N)cc2)C[C@@H]1c1nc2ccccc2[nH]1 to CN(CCOc1ccc(CC2SC(=O)NC2=O)cc1)c1ccccn1 (stereo not drawn) [Rosiglitazone], the combined optomotor response rises from -1.72 to 3.93.

Going from C=CC(=O)N1CCC[C@@H](n2nc(-c3ccc(Oc4ccccc4)cc3)c3c(N)ncnc32)C1 [Ibrutinib] to COc1cc2nc(N3CCN(C(=O)C4COc5ccccc5O4)CC3)nc(N)c2cc1OC (stereo not drawn) [Doxazosin mesylate], the combined optomotor response falls from 5.02 to -3.96.

Compared with OCCN(CCO)c1nc(N2CCCCC2)c2nc(N(CCO)CCO)nc(N3CCCCC3)c2n1 [Dipyridamole], CCOc1cc(CC(=O)N[C@@H](CC(C)C)c2ccccc2N2CCCCC2)ccc1C(=O)O [Repaglinide] is higher in combined optomotor response: -1.19 for the first, 2.6 for the second.

Going from CC1(C)O[C@@H]2[C@@H](CO[C@@]3(COS(N)(=O)=O)OC(C)(C)O[C@@H]23)O1 [Topiramate] to CC(=O)O[C@]1(C(C)=O)CC[C@H]2[C@@H]3C=C(C)C4=CC(=O)CC[C@]4(C)[C@H]3CC[C@@]21C [Megestrol Acetate], the combined optomotor response falls from -3.96 to -8.35.

First: CC(C)c1nc(N(C)S(C)(=O)=O)nc(-c2ccc(F)cc2)c1/C=C/[C@@H](O)C[C@@H](O)CC(=O)O [Rosuvastatin calcium]
Second: Nc1nc2[nH]cc(CCc3ccc(C(=O)N[C@@H](CCC(=O)O)C(=O)O)cc3)c2c(=O)[nH]1 [Pemetrexed]
The combined optomotor response of the first is higher: 6.26 for the first, 1.31 for the second.

Compared with CCCCNc1cc(C(=O)O)cc(S(N)(=O)=O)c1Oc1ccccc1 [Bumetanide], CC/C(=C(\c1ccccc1)c1ccc(OCCN(C)C)cc1)c1ccccc1 [Tamoxifen citrate] is lower in combined optomotor response: 9.27 for the first, -10.7 for the second.

Compared with COc1cc2ncnc(Nc3ccc(F)c(Cl)c3)c2cc1OCCCN1CCOCC1 [Iressa], COc1ccc(Cl)cc1C(=O)NCCc1ccc(S(=O)(=O)NC(=O)NC2CCCCC2)cc1 [Glibenclamide] is lower in combined optomotor response: 5.72 for the first, 1.3 for the second.

Compared with Nc1cccc2c1CN(C1CCC(=O)NC1=O)C2=O (stereo not drawn) [Lenalidomide], O=C1CCc2cc(OCCCCc3nnnn3C3CCCCC3)ccc2N1 [Cilostazol] is higher in combined optomotor response: 1.12 for the first, 5.41 for the second.

Compared with C[C@H]1C[C@@H]2[C@H]([C@@H](O)C[C@@]3(C)[C@H]2CC[C@]3(O)C(=O)CO)[C@@]2(C)C=CC(=O)C=C12 [Methylprednisolone], CCC(=O)O[C@]1(C(=O)SCF)[C@H](C)C[C@H]2[C@@H]3C[C@H](F)C4=CC(=O)C=C[C@]4(C)[C@@]3(F)[C@@H](O)C[C@@]21C [Fluticasone propionate] is lower in combined optomotor response: 8.85 for the first, 2.4 for the second.

First: CC(CCc1ccc(O)cc1)NCCc1ccc(O)c(O)c1 (stereo not drawn) [Dobutamine hydrochloride]
Second: Clc1ccc(COC(Cn2ccnc2)c2ccc(Cl)cc2Cl)c(Cl)c1 (stereo not drawn) [Miconazole nitrate]
The combined optomotor response of the first is higher: 1.08 for the first, -12.3 for the second.

First: CC(=O)S[C@@H]1CC2=CC(=O)CC[C@]2(C)[C@H]2CC[C@@]3(C)[C@@H](CC[C@@]34CCC(=O)O4)[C@H]12 [Spironolactone]
Second: CO[C@H]1/C=C/O[C@@]2(C)Oc3c(C)c(O)c4c(O)c(c5c(nc6cc(C)ccn65)c4c3C2=O)NC(=O)/C(C)=C\C=C\[C@H](C)[C@H](O)[C@@H](C)[C@@H](O)[C@@H](C)[C@H](OC(C)=O)[C@@H]1C [Rifaximin]
The combined optomotor response of the first is lower: 0.523 for the first, 2.32 for the second.

First: COc1c(C)c2c(c(O)c1C/C=C(\C)CCC(=O)O)C(=O)OC2 [Mycophenolic acid]
Second: Nc1ccn([C@@H]2O[C@H](CO)[C@@H](O)C2(F)F)c(=O)n1 [Gemcitabine hydrochloride]
The combined optomotor response of the first is higher: 7.6 for the first, 1.86 for the second.

Work on Clc1ccccc1C(c1ccccc1)(c1ccccc1)n1ccnc1 [Clotrimazole] yielded a combined optomotor response of -7.18.
